High-throughput results as filed in PubChem.
Hits are enriched below; roughly 11% of the tested compounds scored in any of these assays.
G9a block: blocks human histone lysine methyltransferase G9a | Q96KQ7 | G9a H3K9 monomethylation, AlphaScreen, 2 h | Potency, µM (doses to about 102 µM), inactives show at the top dose activity, negative = inhibition, usual class: inhibitors | 350,000 tested, 8.8% active | AID 504332; also: % is scaled to controls: 0 for no effect and ±100 for the full control effect; nearly all actives have a fitted effect of over 75% in size
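Readings reflect AlphaScreen signal from monomethyl-H3K9 antibody detection. HMT at 20 nM; substrate b-H3K9 500 nM; cofactor SAM 20 uM; 2 h RT reaction; compounds tested as titrations in qHTS with 15 min preincubation.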
BAZ2B block: inhibitors of human BAZ2B bromodomain; Q9UIF8; Potency, µM (highest dose often 114 µM), for the others: at the top dose activity change, negative = inhibition, usual class: inhibitors; AlphaScreen BAZ2B-H3K14Ac peptide displacement; 360,000 tested, 4.4% active; AID 504333; also: % is scaled to controls: 0 for no effect and ±100 for the full control effect; nearly all actives have a fitted effect of over 60% in size
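AlphaScreen luminescence quantifies BAZ2B engagement of H3K14Ac peptide; the protein and biotinylated peptide are both at 50 nM final, buffer PBS pH 7.4 with 0.01% Tween-20, all steps at room temperature.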
JMJD2A Tudor inh: blocks the human JMJD2A Tudor domain. 390,000 tested, 4.4% active. AlphaScreen JMJD2A-Tudor / H3K4me3 peptide binding. O75164. Potency, µM (series often up to 114 µM), without a hit: top-dose activity change, negative = inhibition, actives largely listed as inhibitors; also: % is scaled to controls: 0 for no effect and ±100 for the full control effect; nearly all actives have a fitted effect of over 50% in size
Target sequence (O75164 whole entry, looked up, the tested form may be a part): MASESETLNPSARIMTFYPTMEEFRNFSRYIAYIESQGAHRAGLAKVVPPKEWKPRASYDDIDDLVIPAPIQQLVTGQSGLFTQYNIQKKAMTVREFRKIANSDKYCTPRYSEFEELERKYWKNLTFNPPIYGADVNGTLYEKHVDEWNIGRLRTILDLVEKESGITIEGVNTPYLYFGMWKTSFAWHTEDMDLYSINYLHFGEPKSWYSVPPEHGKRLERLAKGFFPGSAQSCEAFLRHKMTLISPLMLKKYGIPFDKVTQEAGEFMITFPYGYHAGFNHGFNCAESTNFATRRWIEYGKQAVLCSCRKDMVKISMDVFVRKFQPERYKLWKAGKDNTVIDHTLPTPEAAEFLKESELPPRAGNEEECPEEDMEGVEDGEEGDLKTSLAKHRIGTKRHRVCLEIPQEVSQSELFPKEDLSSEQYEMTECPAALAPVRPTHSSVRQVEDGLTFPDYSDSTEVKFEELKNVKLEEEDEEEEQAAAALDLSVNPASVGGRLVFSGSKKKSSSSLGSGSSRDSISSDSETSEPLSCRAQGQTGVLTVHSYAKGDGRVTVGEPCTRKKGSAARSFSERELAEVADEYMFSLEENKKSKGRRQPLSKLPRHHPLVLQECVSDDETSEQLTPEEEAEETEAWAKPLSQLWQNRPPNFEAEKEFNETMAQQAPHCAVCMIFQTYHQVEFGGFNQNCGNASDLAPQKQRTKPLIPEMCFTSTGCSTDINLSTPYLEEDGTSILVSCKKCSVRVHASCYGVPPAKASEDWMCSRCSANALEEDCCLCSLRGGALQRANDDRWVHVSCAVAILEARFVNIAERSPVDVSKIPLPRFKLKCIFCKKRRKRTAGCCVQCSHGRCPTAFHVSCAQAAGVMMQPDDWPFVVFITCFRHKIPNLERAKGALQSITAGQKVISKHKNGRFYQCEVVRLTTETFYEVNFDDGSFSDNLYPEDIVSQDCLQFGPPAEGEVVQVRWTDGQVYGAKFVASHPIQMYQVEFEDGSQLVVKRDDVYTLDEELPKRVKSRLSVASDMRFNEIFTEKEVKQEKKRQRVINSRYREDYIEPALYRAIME
HP1b binding inh: HP1-beta chromodomain-methylated histone interaction inhibition. P83916. AlphaScreen HP1-beta / biotin-H3K9me3 peptide binding. Potency, µM (highest dose often 114 µM), inactives show at the top dose activity change, negative = inhibition, most hits filed as inhibitors. 390,000 tested, 0.56% active; also: nearly all actives have a fitted effect of over 70% in size
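Compound inhibition of the preformed complex between 50 nM HP1-beta and 50 nM biotinylated H3K9me3 peptide was read by AlphaScreen. Buffer was PBS pH 7.4 with 0.01% Tween-20. Incubations ran 30 min at room temperature, with 10 ug/mL donor/acceptor beads.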
L3MBTL1 inh: L3MBTL1 (human) inhibition; Q9Y468; AlphaScreen L3MBTL1–H3K9me1 peptide binding; Potency, µM (series often up to 57.1 µM), without a hit: at the highest dose activity, negative = inhibition, hits mostly inhibitors; 230,000 tested, 0.66% active; AID 485360; also: % is scaled to controls: 0 for no effect and ±100 for the full control effect; nearly all actives have a fitted effect of over 60% in size
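Displacement of a biotinylated histone H3(1-15) peptide monomethylated at Lys9 (75 nM) from L3MBTL1 (50 nM) was measured by AlphaScreen after a 30 min room-temperature compound incubation; cefsulodin titration served as intraplate control.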
* marks the source's active call; other numbers are inactive results; ? = inconclusive; . = no result given; [ ] = another dose, or the depositor's remark. Calls follow the shape of the dose curve; as a rule, active = well fitted inhibition curve with a large enough effect; inconclusive = small, poorly fitted or top-dose-only effect; inactive = no such curve, though single readings can be large or run the other way. Potency is read from the fitted curve at half-maximal effect.

SMILES	G9a block	BAZ2B block	JMJD2A Tudor inh	HP1b binding inh	L3MBTL1 inh
Cc1ccc(S(=O)(=O)N2CC=C(C(=O)NCc3ccccc3)CC2)cc1	40µM*	0%	-4%	43%	-3%
CCOc1cc2[nH]c(=O)n(CCCC(=O)N3CCN(c4ccc(OC)cc4)CC3)c(=O)c2cc1OCC	-34%[59 µM]	-2%	-17%	10%	.
Cc1cccc(NC(=O)Cn2c(=O)n(Cc3nc(-c4ccccc4)no3)c(=O)c3ccccc32)c1	-10%[59 µM]	?	-4%	17%	.
COc1ccc(OCCC(=O)OCC(=O)Nc2ccc(S(=O)(=O)N3CCOCC3)cc2)cc1	-5%	-12%	-8%	10%	7%
Cc1ccc(S(=O)(=O)NC(CC(=O)NCC2CCCO2)c2ccco2)cc1 (centres undefined)	-32%	-5%	4.5µM*	7%	-5%
O=C(c1ccc(Cl)c(S(=O)(=O)NCc2ccco2)c1)N1CCN(c2ccccc2F)CC1	-12%	-10%	56µM*	-32%	.
COc1ccccc1/C=C/c1nc(C#N)c(N2CCCCCC2)o1	?	?	-25%	-13%	.
Cc1nc(N2CCCCC2)c2sc(=S)n(C)c2n1	?	6%	-18%	52%	-5%
Cc1ccc(S(=O)(=O)Nc2cc(=O)[nH]c(SCC(=O)Nc3ccccc3Cl)n2)cc1	56µM*	56µM*	-2%	44%	1%
O=C1C[C@H](c2ccccc2Cl)N1S(=O)(=O)c1ccccc1[N+](=O)[O-]	.	.	-14%	9%	.
NNS(=O)(=O)c1ccc(N2CCCC2=O)c([N+](=O)[O-])c1	10µM*	-17%	25µM*	48%	2%
CCn1c(=O)n(CC2CCC(C(=O)NC(C)C)CC2)c(=O)c2sccc21 (centres undefined)	5%[59 µM]	-10%	-7%	39%	.
C/C(=N\NC(=O)C1CCCN(S(=O)(=O)c2ccccc2)C1)c1ccncc1 (centres undefined)	14%[59 µM]	-5%	3%	48%	-4%
C=CCn1c(C)cc(-c2csc(N)n2)c1C	?	50µM*	40µM*	?	.
CCN(Cc1ccccc1)S(=O)(=O)c1ccc(C(=O)N(CCCN(C)C)c2nc3cc4c(cc3s2)OCO4)cc1	.	25µM*	56µM*	-12%	.
CC1=CC(c2ccccc2)NC(=S)N1 (centres undefined)	-4%[59 µM]	5%	-32%	32%	-3%
COc1ccc(C(=O)/C(=C/O)N=Nc2ccc(F)cc2)cc1	?	32µM*	56µM*	-29%	?
COCCn1c(SCC(=O)NCC2CCCO2)nc2c(c1=O)SCC2 (centres undefined)	25%	-19%	89µM*	27%	.
Cn1cc(CC(=O)NCCCN2CCCC2)c2ccccc21	56µM*	-29%	-33%	33%	.
COc1cc(OC)cc(-c2nc3nc(C)c(CCC(=O)Nc4ccc(F)cc4F)c(C)n3n2)c1	-31%[59 µM]	-19%	-20%	28%	.
CC(C)(C)C(=O)OCCn1c(=O)c2cc3c(=O)n(CCOC(=O)C(C)(C)C)c(=O)c3cc2c1=O	2%	-2%	-21%[57.1 µM]	30%	2%
O=C(c1cccs1)N1CCc2c([nH]c3ccccc23)C1c1ccc(Cl)cc1 (centres undefined)	?	-39%	-36%	-18%	-9%
COc1ccc(CNc2ncnc3nc[nH]c23)cc1OC	.	.	-13%	45%	.
N#Cc1ccsc1NC(=O)CN1CCN(c2ccc(O)cc2)CC1	18µM*	-35%	?	?	-12%
O=c1[nH]c(C2CCN(S(=O)(=O)c3ccc(C(F)(F)F)cc3)CC2)nc2c1nnn2Cc1ccccc1	-4%	-3%	-15%	-5%	.
SMILES	G9a block	BAZ2B block	JMJD2A Tudor inh	HP1b binding inh	L3MBTL1 inh
CCCC(=O)N(Cc1cc(=O)[nH]c2ccccc12)c1ccc(C)cc1	25µM*	-3%	89µM*	-9%	.
CCN(CC)c1ccc2nc3ccc(N)cc3[n+](-c3ccccc3)c2c1	-33%[0.501 µM]	13µM*	45µM*	-89%	?
COc1ccc(N2CCN(C(CNS(=O)(=O)c3ccccc3)c3ccccc3)CC2)cc1 (centres undefined)	14µM*	25µM*	16µM*	?	.
COCCNC(=O)c1nc2c(nnn2Cc2cc(C)ccc2C)c(=O)[nH]1	11µM*	-18%	?	10%	13%
Cc1n[nH]c(=S)n(NC(=O)/C=C/C(=O)Nn2c(=S)[nH]nc(C)c2=O)c1=O	?	25µM*	13µM*	?	?
CC12CN3CC(C)(CN(C1)C3c1ccc3ccccc3c1O)C2=O (centres undefined)	1.6µM*	-10%	?	32%	1%
C(=N\Nc1ccccc1)/c1ccc(N2CCOCC2)cc1	4µM*	-33%[57.1 µM]	?	2%	-8%
CCC(=O)NC(/C=C/c1ccccc1)c1cc([N+](=O)[O-])c2cccnc2c1O (centres undefined)	3.2µM*	4.5µM*	.	.	6%
Cc1ccc(-c2c(C(=O)NCCc3ccccc3)oc(=O)c3ccccc23)cc1	9%[59 µM]	.	-5%	39%	.
Cc1cnc(NC(=O)/C=C/c2ccc(Br)o2)s1	.	-2%	-25%	19%	4%
O=C(c1ccco1)N1CCN(C(=O)c2ccc(Cn3cc(Br)cn3)o2)CC1	50µM*	1%	-17%	25%	.
COC(=O)c1cc(NC(=O)Cc2ccc(OC)c(OC)c2)cc(C(=O)OC)c1	9%	3%	45µM*	3%	2%
CCCCCCCCNC(=S)NCCN1CCCCC1	45µM*	?	79µM*	?	-1%
Cc1ccc(-c2cnc(SCC(=O)N3CCCc4ccccc43)n2C)cc1	11µM*	28µM*	?	?	?
Cc1ccc(NC(=O)CN2CCOCC2)c(Br)c1	17%[0.501 µM]	6%	-5%	19%	6%[2.29 µM]
CC(C)(C)N(Cc1ccccc1)C(=O)COC(=O)CSc1ccc([N+](=O)[O-])cc1	40µM*	-23%	-34%	-9%	-6%
COCC(=O)OCC(=O)N1N=C(c2ccc(Cl)cc2)CC1c1ccco1 (centres undefined)	?	?	-31%	-8%	-16%
CC(=O)Oc1oc(-c2ccccc2)nc1C=Nc1ccc(N(C)C)cc1	-4%	1%	-16%	17%	1%
Cc1ccc(CCNC(=O)c2sc3nc4n(c(=O)c3c2C)CCCC4)cc1	-39%[59 µM]	?	-20%	12%	.
Cc1ccc(S(=O)(=O)Nc2c(C(=O)O)[nH]c3ccccc23)cc1C	16µM*	?	-26%	48%	.
